In PubChem BioAssay AID651919 (Sanford-Burnham Center for Chemical Genomics, 2012) one finds inhibition data, which are given here for 34 molecules.

The term inhibition denotes the relative decrease from the control value, in per cent.

Where “and” joins values, the source holds several entries; their conditions need not be identical. Equal entries are not always repeated.

The target of the test is C-X-C chemokine receptor type 5 (Homo sapiens) (UniProt P32302). The experiment in a line: CXCR6 and CXCR5 receptor antagonist panel, profiling panel, selectivity assay for CXCR6 antagonist project, cell-based, CHO-K1 PathHunter beta-arrestin, luminescence, set 4 (AID 651919). The conditions noted are these: run 1, at 79 µM (top of the series).
Turning to `COc1ccc(NC(=O)CN2C3CCCC2CC(NC(=O)c2ccc(OC)cc2)C3)cc1` (centres undefined), the inhibition is -6.48%.

`COc1ccc(C(=O)NC2CC3CCCC(C2)N3CC(=O)Nc2ccc(C)cc2)cc1OC` (centres undefined): the inhibition is 22.7%.

Take `COc1ccc(NC(=O)CN2C3CCCC2CC(NC(=O)c2cc(OC)cc(OC)c2)C3)cc1` (centres undefined): the inhibition was determined as 22.9%.

`COc1cc(OC)cc(C(=O)NC2CC3CCCC(C2)N3CC(=O)Nc2ccc(C)cc2)c1` (centres undefined): the inhibition was determined as 8.41%. `COc1cccc(C(=O)NC2CC3CCCC(C2)N3CC(=O)Nc2ccc(C)cc2)c1` (centres undefined): the inhibition stood at 44.1%. For `Cc1ccc(NC(=O)CN2C3CCCC2CC(NC(=O)c2ccc4c(c2)OCO4)C3)cc1` (centres undefined), the inhibition was found to be 42%. For the molecule `COc1ccc(C(=O)NC2CC3CCCC(C2)N3CC(=O)Nc2ccc(Cl)cc2)cc1` (centres undefined), the inhibition was found to be 34.5%. `COc1cc(C(=O)NC2CC3CCCC(C2)N3CC(=O)Nc2ccc(Cl)cc2)cc(OC)c1OC` (centres undefined): the inhibition was -11.9%. As for `COc1ccc(C(=O)NC2CC3CCCC(C2)N3CC(=O)Nc2ccc(C)cc2)cc1` (centres undefined), the inhibition was determined as 22.2%. For `COc1ccc(NC(=O)CN2C3CCCC2CC(NC(=O)c2ccc4c(c2)OCO4)C3)cc1` (centres undefined), the inhibition was 21%.

On to `COc1ccc(NC(=O)CN2C3CCCC2CC(NC(=O)c2cc(OC)c(OC)c(OC)c2)C3)cc1` (centres undefined), for which the inhibition was -6.42%. In the case of `COc1cc(OC)cc(C(=O)NC2CC3CCCC(C2)N3CC(=O)Nc2ccccc2)c1` (centres undefined), the inhibition worked out at 37.4%. In the case of `COc1cccc(C(=O)NC2CC3CCCC(C2)N3CC(=O)Nc2ccc(F)cc2)c1` (centres undefined) it was -4.11%. In the case of `COc1cc(C(=O)NC2CC3CCCC(C2)N3CC(=O)Nc2ccccc2Cl)cc(OC)c1OC` (centres undefined) it was 29.2% and 16%. For the molecule `O=C(CN1C2CCCC1CC(NC(=O)c1ccc3c(c1)OCO3)C2)Nc1ccc(Cl)cc1` (centres undefined), the inhibition stood at 44.8%.

With `COc1ccc(NC(=O)CN2C3CCCC2CC(NC(=O)c2ccc(OC)c(OC)c2)C3)cc1` (centres undefined), the inhibition was -3.99%.

As for `O=C(CN1C2CCCC1CC(NC(=O)c1ccc3c(c1)OCO3)C2)Nc1ccc(F)cc1` (centres undefined), the inhibition turned out to be 6.87%. On to `O=C(CN1C2CCCC1CC(NC(=O)c1ccc3c(c1)OCO3)C2)Nc1ccccc1` (centres undefined), for which the inhibition worked out at 27.8%. As for `COc1ccc(C(=O)NC2CC3CCCC(C2)N3CC(=O)Nc2ccc(Cl)cc2)cc1OC` (centres undefined), the inhibition is 0.551%. As to `O=C(CN1C2CCCC1CC(NC(=O)c1ccccc1)C2)Nc1ccccc1` (centres undefined), the inhibition was determined as 8.48%. Consider `COc1ccc(C(=O)NC2CC3CCCC(C2)N3CC(=O)Nc2ccc(F)cc2)cc1` (centres undefined), for which the inhibition is -9.29%. In the case of `COc1ccc(C(=O)NC2CC3CCCC(C2)N3CC(=O)Nc2ccccc2)cc1OC` (centres undefined), the inhibition stood at 16.5%.

Take `COc1cc(C(=O)NC2CC3CCCC(C2)N3CC(=O)Nc2ccccc2)cc(OC)c1OC` (centres undefined): the inhibition was 8.6% and 15.6%. In the case of `COc1cc(C(=O)NC2CC3CCCC(C2)N3CC(=O)Nc2ccc(F)cc2)cc(OC)c1OC` (centres undefined) it was 1.06%; in that of `COc1ccc(C(=O)NC2CC3CCCC(C2)N3CC(=O)Nc2ccc(F)cc2)cc1OC` (centres undefined), 1.06%. Consider `COc1ccc(NC(=O)CN2C3CCCC2CC(NC(=O)c2cccc(OC)c2)C3)cc1` (centres undefined), for which the inhibition was 8.8%. Take `COc1cccc(C(=O)NC2CC3CCCC(C2)N3CC(=O)Nc2ccccc2)c1` (centres undefined): the inhibition is 10.5%.

As to `COc1cc(OC)cc(C(=O)NC2CC3CCCC(C2)N3CC(=O)Nc2ccc(F)cc2)c1` (centres undefined), the inhibition was 32.4%. In the case of `COc1ccccc1NC(=O)CN1C2CCCC1CC(NC(=O)c1cc(OC)c(OC)c(OC)c1)C2` (centres undefined), the inhibition was found to be 10.1%.

On to `COc1cc(C(=O)NC2CC3CCCC(C2)N3CC(=O)Nc2ccc(C)cc2)cc(OC)c1OC` (centres undefined), for which the inhibition stood at 2.28%.

Turning to `COc1ccc(CN2C3CCCC2CC(NC(=O)c2cc(OC)c(OC)c(OC)c2)C3)cc1` (centres undefined), the inhibition turned out to be 37%. Consider `COc1cc(OC)cc(C(=O)NC2CC3CCCC(C2)N3CC(=O)Nc2ccc(Cl)cc2)c1` (centres undefined), for which the inhibition came out at 22.6%. Take `COc1cccc(C(=O)NC2CC3CCCC(C2)N3CC(=O)Nc2ccc(Cl)cc2)c1` (centres undefined): the inhibition is -2.39%. On to `COc1ccc(C(=O)NC2CC3CCCC(C2)N3CC(=O)Nc2ccccc2)cc1` (centres undefined), for which the inhibition was 3.68%.
